# Source: PubChem BioAssay
# Experiment: binders of probe aFSTL3 on microarray, primary screen, stem cell growth factor project, biochemical, small-molecule microarray, fluorescence 635/667 (AID 1064);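 further: measures binding of the biotinylated anti-FSTL3 antibody to printed compounds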
# Settings: higher = more signal
row,SMILES,composite z-score
1,C[C@@]1([C@@H](NS(=O)(=O)c2cccc3cccnc23)c2ccc(-c3ccccc3)cc2)C[C@H]1C1CCCCC1,0.299
2,O=C1O[C@H](c2ccccc2)[C@H](c2ccccc2)N2[C@H]1[C@@H](C(=O)N1CCN(c3ncccn3)CC1)[C@]1(C(=O)Nc3ccc(C#CC4(O)CCCCCC4)cc31)[C@H]2c1ccc(O)cc1,0.406
3,C=CCC(OC(C)=O)[C@@H]1[C@@H](N(Cc2ccc(-c3ccccc3)cc2)C(=O)Cc2ccc(OC)cc2)c2cc(OCCCO)ccc2N1C(=O)c1ccc2ccccc2c1 (stereo not given in full),-0.286
4,O=C(NC1CC1)[C@@H]1c2ccccc2C(=O)N(C2CCCCC2)[C@H]1c1ccc(CO)cc1,0.954
5,COC(=O)[C@@]1(Cc2ccccc2)[C@H]2c3cc(C(=O)N(C)C)n(Cc4nc5ccccc5[nH]4)c3C[C@H]2CN1C(=O)c1ccccc1,1.1
6,C=CCOC(=O)[C@@H]1[C@H]2C(=O)O[C@H](c3ccccc3)[C@H](c3ccccc3)N2[C@H](c2ccc(OCCOC(=O)[C@@H]3C[C@@H]4C(=O)N[C@@H](CC(C)C)C(=O)N4[C@@H]3c3ccc(O)cc3)cc2)[C@@]12C(=O)Nc1ccc(I)cc12,-0.479
7,COCCOC(=O)N1C(=O)[C@@]2(c3cc(C#CCNC(N)=O)ccc31)[C@H](C(N)=O)[C@H]1C(=O)O[C@H](c3ccccc3)[C@H](c3ccccc3)N1[C@@H]2c1ccc(O)cc1,-0.0585
8,C=CCNC(=O)[C@H]1[C@@H]2C(=O)O[C@@H](c3ccccc3)[C@@H](c3ccccc3)N2[C@@H](c2ccc(OCCO)cc2)[C@]12C(=O)Nc1ccc(C#Cc3ccc(OC)cc3)cc12,-0.179
9,CN1C(=O)C2C=CC(C(O)c3ccc(I)cc3)N(N(c3ccccc3)c3ccccc3)C2C1=O (stereo not given),0.75
10,Cc1ccc(S[C@]2(C(=O)NCc3ccccc3)CC(=O)N(Cc3ccccc3Cl)[C@@H]2c2ccc(CO)cc2)cc1,1.05
11,C[C@]1(C(=O)O)c2ccccc2C(=O)N(Cc2cc(C(F)(F)F)cc(C(F)(F)F)c2)[C@H]1c1ccc(CO)cc1,-0.0018
12,COC(=O)C(CC#Cc1ccc2c(c1)[C@]1(C(=O)N2)[C@H](C(N)=O)[C@H]2C(=O)O[C@H](c3ccccc3)[C@H](c3ccccc3)N2[C@@H]1c1ccccc1OCCO)C(=O)OC,0.29
13,COC(=O)[C@@]1(Cc2ccc(F)cc2)[C@H]2c3cc(C(=O)N(C)C)n(Cc4ccc(C(F)(F)F)nc4)c3C[C@H]2CN1C(=O)c1ccccc1,1.5
14,CCN1C(=O)C2CC(=O)C3C(CN(S(=O)(=O)c4ccc(C)cc4)C3c3ccc(C)cc3)C2C1=O (stereo not given),0.584
15,C=C[C@H](OC)[C@@H](O)c1ccc(OC)c(O)c1,0.694
16,CCCCCN1CC=CC23O[C@@H]4/C=C\CCCOC(=O)C4[C@H]2C(=O)N(CCCCCO)[C@@H]3C1=O (stereo not given in full),0.239
17,CC(C)C[C@H]1NC(=O)CNC(=O)[C@@]23C(=O)N[C@@H](Cc4ccccc4)C2[C@H](C)[C@@]2(C)O[C@H]2C3/C=C/C/C=C\CNC1=O (stereo not given in full),-0.564
18,C=CCNC(=O)[C@@H]1[C@H]2C(=O)O[C@H](c3ccccc3)[C@H](c3ccccc3)N2[C@H](c2ccc(OCCO)cc2)[C@@]12C(=O)Nc1ccc(C#CCNC(N)=O)cc12,0.18

row,SMILES,composite z-score
1,CC(C)[Si](C#Cc1ccccc1)(O[C@H](c1ccccc1)c1cn(Cc2ccccc2)nn1)C(C)C,-0.527
2,C=C(C(=O)CC[C@@H](OC(=O)c1cccnc1)c1cccc(OCCO)c1)C(C)C,-0.512
3,CCCCN1CC=CC23O[C@@H]4/C=C\CCC(C)OC(=O)C4[C@H]2C(=O)N(CCO)[C@@H]3C1=O (stereo not given in full),0.19
4,O=C/C=C/c1ccc(-c2ccccc2)cc1,0.4
5,COc1cc(CO)cc(I)c1O[C@H]1C=C(C(=O)NCCO)C[C@@H](N(CCN2CCOCC2)C(=O)C2CCCO2)[C@@H]1O (stereo not given in full),-0.351
6,CC(C)C[C@@H]1NC(=O)[C@H]2C[C@@H](C(=O)O)[C@@H](c3cccc(OCCO)c3)N2C1=O,0.885
7,COc1cc(Cc2cc3c(c(CCc4ccccc4)n2)[Si](C(C)C)(C(C)C)O[C@H]3c2ccccc2)cc(OC)c1OC,0.962
8,C=CCNC(=O)[C@@H]1[C@H]2C(=O)O[C@H](c3ccccc3)[C@H](c3ccccc3)N2[C@H](c2ccc(O)cc2)[C@@]12C(=O)Nc1ccc(C#CC3=CCCCC3)cc12,-0.619
9,Cc1cccc([C@H]2C[C@H]3C(Br)=C[C@@]2(CO)C(=O)[C@]32CO2)c1,-0.053
10,COCCOC(=O)N1C(=O)[C@@]2(c3cc(C#CCCO)ccc31)[C@H](C(=O)N1CCN(c3ncccn3)CC1)[C@H]1C(=O)O[C@H](c3ccccc3)[C@H](c3ccccc3)N1[C@@H]2c1ccc(OCCO)cc1,-0.372
11,COC(=O)[C@H](Cc1ccccc1)N1CC(C)(OC)O[C@@H](Cc2ccccc2)[C@H]1/C=C/C1CC1 (stereo not given in full),0.016
12,CCOC(=O)C1=CCC(c2ccncc2)N(S(=O)(=O)c2ccc(C)cc2)C1 (stereo not given),-0.149
13,COC(=O)[C@@]1(Cc2ccc(F)cc2)[C@H]2c3cc(C(=O)N4CCCC4)n(Cc4ccc(C(F)(F)F)nc4)c3C[C@H]2CN1C(=O)c1ccccc1,0.581
14,COCCOC(=O)N1C(=O)[C@@]2(c3cc(C#CCNC(N)=O)ccc31)[C@H](c1ccccc1OCCO)N1[C@H](c3ccccc3)[C@H](c3ccccc3)OC(=O)[C@H]1[C@@H]2C(=O)N1CCCCCCC1,1.63
15,CCCCC(=C=CC[C@@H](O)c1ccccc1OCCO)C[C@@H](O)c1ccccn1,0.0106
16,O=C(NCC(F)(F)F)[C@@H]1c2ccccc2C(=O)N(Cc2cc(C(F)(F)F)cc(C(F)(F)F)c2)[C@H]1c1ccc(CO)cc1,-0.381
17,CC(CO)N1C(=O)[C@@H]2[C@H]3C(=O)OCC=C[C@H]3OC23C=CCN(c2ccc4ccccc4c2)C(=O)[C@@H]13 (stereo not given in full),0.865
